Article PMC5540273 (PLoS ONE, 2017)

What was measured:
Settings in all cases: concentration: 1 μM, replicates: in singlicate; n = 1
PIK4CB = system: T1, PIK4CB
T1 construct: gene PI4KB

PIKFYVE = system: PIKFYVE
PIM1 = system: PIM1
PIM2 = system: PIM2
PIM3 = system: PIM3
PIP5K1A = system: PIP5K1A
PIP5K1C = system: PIP5K1C
PIP5K2B = system: PIP5K2B
PIP5K2C = system: T2, PIP5K2C
T2 construct: gene PIP4K2C

PKAC-alpha = system: T3, PKAC-alpha
T3 construct: gene PRKACA
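Note: KINOMEscan kinase panel screen.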

| Structure (SMILES) | %Inh (PIK4CB) | %Inh (PIKFYVE) | %Inh (PIM1) | %Inh (PIM2) | %Inh (PIM3) | %Inh (PIP5K1A) | %Inh (PIP5K1C) | %Inh (PIP5K2B) | %Inh (PIP5K2C) | %Inh (PKAC-alpha) |
| --- | --- | --- | --- | --- | --- | --- | --- | --- | --- | --- |
| CNC(=O)c1ccc(C)c(-n2c(C)cc(OCc3ccc(F)cc3F)c(Br)c2=O)c1 | 0% | 40% | 0% | 0% | 0% | 0% | 1% | 0% | 0% | 0% |
| O=C1NC(=O)C(c2ccc(Cl)cc2)=C1Nc1cccc(Cl)c1 [SB-317651] | 8% | 12% | 0% | 0% | 2% | 0% | 28% | 0% | 20% | 3% |
| COc1nccc(-c2c(-c3ccc(F)cc3)ncn2CCCN2CCOCC2)n1 [SB-282852] | 49% | 37% | 7% | 0% | 0% | 12% | 4% | 0% | 8% | 0% |
| CC(C)c1cc(-c2ccc3c(N)n[nH]c3c2)nc(N)n1 [GSK2250882] | 0% | 0% | 20% | 0% | 15% | 26% | 49% | 36% | 2% | 0% |
| Cc1nccc(-c2c(-c3ccc(F)cc3)ncn2CCCN2CCOCC2)n1.Cl [SB-282975] | 42% | 0% | 0% | 13% | 0% | 0% | 22% | 0% | 18% | 24% |
